NCOA1 inh: human NCOA1 inhibition; Q15788; HEK293 GAL4-SRC1 luciferase reporter, luminescence; inhibition, % at 3.6 µM; 360,000 compounds, 0.12% hits; AID 588354;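 active = inhibition above the campaign mean plus 3 SD, with each screening campaign given its own cutoff, cut at about 60% in these data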;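 note: 0% = DMSO treated cells and 100% = gossypol at 36 µM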
SRC3 inh: inhibits human SRC3 coactivator; inhibition, % at 3.6 µM; Q9Y6Q9; 360,000 compounds, 0.17% hits; HEK293 GAL4-SRC3 luciferase reporter, luminescence;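 active = inhibition above a per-campaign cutoff, the mean of all compounds plus 3 SD, cut at about 60% in these data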;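 note: 0% = DMSO-treated cells and 100% = gossypol-treated cells at 36 µM; higher means less SRC3-driven luciferase light from the GAL4 reporter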
NCOA2 inhibitor: human SRC2 (NCOA2) inhibition. Q15596. HEK293 GAL4-SRC2 luciferase reporter, luminescence. inhibition, % at 9 µM. 370,000 compounds, 0.17% hits;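 active = inhibition above the mean inhibition of all tested compounds plus 3 SD, set per campaign, cut at about 52% in these data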;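 note: 0% = DMSO treated cells and 100% = cells given Gossypol at 36 µM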
NR5A2 inv ag: suppresses constitutive activity of human LRH-1; AID 602396; inhibition, % at 3.6 µM; 360,000 compounds, 0.13% hits; O00482; HEK293T StAR-luciferase reporter, LRH-1 transfected, 24 h;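 active = inhibition above the mean inhibition of all tested compounds plus 3 SD, cut at about 73% in these data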;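 note: 0% = DMSO wells and 100% = reporter-only cells lacking LRH-1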
Target sequence (O00482 whole entry, looked up): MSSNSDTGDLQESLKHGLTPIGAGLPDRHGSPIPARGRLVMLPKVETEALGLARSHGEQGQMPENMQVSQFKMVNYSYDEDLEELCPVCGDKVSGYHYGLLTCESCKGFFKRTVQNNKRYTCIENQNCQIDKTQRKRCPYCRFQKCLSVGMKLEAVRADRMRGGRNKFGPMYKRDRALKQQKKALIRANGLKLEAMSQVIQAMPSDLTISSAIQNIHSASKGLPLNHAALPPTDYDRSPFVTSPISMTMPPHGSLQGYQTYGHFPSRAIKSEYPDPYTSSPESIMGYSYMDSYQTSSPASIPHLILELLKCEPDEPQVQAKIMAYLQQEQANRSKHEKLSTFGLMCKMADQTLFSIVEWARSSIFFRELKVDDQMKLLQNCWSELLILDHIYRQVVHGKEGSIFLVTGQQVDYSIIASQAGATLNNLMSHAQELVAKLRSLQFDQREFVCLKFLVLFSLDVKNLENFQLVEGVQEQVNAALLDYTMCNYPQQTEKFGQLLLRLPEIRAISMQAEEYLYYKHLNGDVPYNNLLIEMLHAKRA
COUP-TFII inh: blocks human COUP-TFII nuclear receptor; P24468; HEK293T NGFI-A luciferase reporter, luminescence; inhibition, % at 8.6 µM; 370,000 compounds, 0.7% hits;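 active = inhibition above a per-plate cutoff, mean inhibition of test wells between control levels plus 3 SD, cut at about 38% in these data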;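 note: cells cotransfected with COUP-TFII expression vector driving the NGFI-A reporter; 0% = median of COUP-TF2 test wells and 100% = reporter-only cells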
GalR3 antag: antagonists of human GalR3; O60755; HEK293 GalR3-CNG cAMP membrane potential fluorescence; galR3 body fused to GalR1 C-terminus; inhibition, % at 3 µM; 360,000 compounds, 0.44% hits;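 active = inhibition above the screen-wide average plus 3 SD, cut at about 13% in these data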;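 note: forskolin and galanin both at EC90 stimulate the cells; cAMP rise reported by CNG channel membrane potential dye signal; 0% = forskolin plus galanin with DMSO and 100% = forskolin alone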
VP16 Luc counter: inhibits VP16 reporter, flagging COUP-TFII antagonist hits. shares compounds with COUP-TFII inh. HEK293 Gal4-VP16 luciferase reporter, luminescence. inhibition, % at 8.5 µM. 2,500 compounds, 25% hits. AID 687007; in the data active = inhibition above about 13%
NR2F2 inh conf: COUP-TFII (NR2F2) inhibition, confirmation assay. 2,500 compounds, 45% hits. shares compounds with COUP-TFII inh. HEK293 NGFI-A luciferase reporter, luminescence. inhibition, % at 8.5 µM;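 active = mean inhibition over three repeats above a set limit taken from the earlier primary screen, cut at about 38% in these data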;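 note: 100% = cells given the luciferase reporter alone without the COUP-TF2 vector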
The depositor's hits bear a star; nt = not tested or not shown. Shown are actives, neighbours in structure and some others; about 1.1% of the full set was active somewhere.

SMILES	NCOA1 inh	SRC3 inh	NCOA2 inhibitor	NR5A2 inv ag	COUP-TFII inh	GalR3 antag	VP16 Luc counter	NR2F2 inh conf
Cc1cccc(-n2ncc3c2CCCC3NC(=O)c2cccs2)c1C (stereo not drawn)	2.7	6.5	5.5	-3.8	43.8*	-6.1	-2.0	25.2
Cc1ccc2[nH]c3c(NCc4ccccc4)ncnc3c2c1	nt	nt	-10.4	nt	48.2*	-1.1	-59.1	-18.3
COCc1cn(-c2ccc3c(c2)[C@@]2(CC(=O)N(C)C2c2ccccc2)C(=O)N3CC(C)C)nn1 (stereo partly drawn)	nt	nt	-2.9	nt	-22.8	nt	nt	nt
CN(CCc1ccccc1)C(=O)c1ccc(NC(=O)Cc2ccc(NC(=O)C3CCCN(C(=O)CCc4ccccc4)C3)cc2)cc1 (stereo not drawn)	19.9	31.9	21.0	54.4	72.7*	-8.0	3.0	71.5*
COc1ccc(-c2coc3c(C(=O)Nc4cccnc4)cccc23)c(C)c1	-3.6	-12.6	-3.0	-1.6	55.2*	-7.2	-15.8	17.9
CCN(CC)c1nc(C=Cc2ccc(N(C)C)cc2)c2nccnc2n1	-7.2	0.9	66.3*	11.9	87.9*	-4.4	-11.7	-4.4
Cc1ccccc1Cn1cc(CN2[C@H](CC(C)C)COc3cc(Br)ccc3S2(=O)=O)nn1	nt	nt	-13.3	nt	-11.7	nt	nt	nt
CC(C)CCCCCCCCCCCCC(=O)NCC(=O)NC1C(C)OC(Nc2ncnc3nc[nH]c23)C(O)C1O (stereo not drawn)	86.9*	91.1*	40.0	88.2*	77.5*	-7.5	14.4*	81.7*
COc1cc(CNc2ccc(CNc3ncn[nH]3)cc2)ccc1OCC(=O)NC(C)(C)C	-4.9	7.2	29.9	50.8	41.7*	-1.7	1.6	17.5
Fc1ccc2[nH]c3c(NCc4ccccc4)ncnc3c2c1	25.0	15.8	31.2	31.1	54.9*	-11.2	1.5	37.5*
CCOC(=O)C1CCN(S(=O)(=O)c2ccc3c(c2)N(C(C)=O)CC(C)S3)CC1 (stereo not drawn)	16.4	24.7	13.8	14.2	48.7*	-5.8	-3.8	24.6
Cc1cc(C)c2oc(C(=O)N(Cc3ccccc3)C3CCS(=O)(=O)C3)cc(=O)c2c1 (stereo not drawn)	13.9	16.7	1.1	-3.3	0.9	3.9	nt	nt
O=C(c1ccccc1)c1nn(-c2ccccc2)c(=O)cc1C(F)(F)F	-11.8	11.8	-15.0	1.6	17.1	-0.4	nt	nt
COc1ccc2c(c1)NC(=O)[C@@]2(CCN1C(=O)c2ccccc2C1=O)c1[nH]c2ccccc2c1CCN1C(=O)c2ccccc2C1=O	nt	nt	nt	nt	-6.1	nt	nt	nt
O=C(Nc1ccncc1)c1ccc(Cl)c(S(=O)(=O)N2CCCCC2)c1	19.7	8.0	13.5	36.1	61.0*	-4.5	7.2	40.2*
C=CCC(Nc1ccccc1)C12C=CC(O1)C(C(=O)OC)=C2C(=O)OC (stereo not drawn)	-4.0	2.9	-7.3	-6.4	-2.3	-0.3	nt	nt
CCN1CCN(c2cc(C)c3cc(NC(=S)N4CCCC(C)C4)ccc3n2)CC1 (stereo not drawn)	19.9	39.6	29.0	31.8	46.1*	-5.2	26.1*	35.0
CC1Cc2ccccc2N1c1ncnc(N)c1[N+](=O)[O-] (stereo not drawn)	65.8*	64.4*	72.5*	41.3	47.3*	6.1	20.7*	34.1
COc1cccc(-c2nnc3sc(C4CCCCC4)nn23)c1	51.7	37.5	15.6	7.1	24.7	-4.9	nt	nt
O=C1C[C@H](c2ccc3ccccc3c2)N=C2N1/C(=C\c1ccccc1)[C@@H](c1ccccc1C(F)(F)F)N2Cc1ccc2c(c1)OCO2	nt	nt	nt	nt	23.5	nt	nt	nt
O=C(Nc1ccc(F)c(Cl)c1)c1cc(C2CCCCN2C(=O)c2ccc(Cl)cc2)on1 (stereo not drawn)	3.5	11.9	4.0	-4.3	-6.9	-8.9	nt	nt
COC(=O)[C@]12C[C@H](CC(=O)NCc3cccc4ccccc34)C(=O)N(CCC3=CCCCC3)C1=C[C@H](C(C)C)O[C@@H]2C1CC1	nt	nt	-13.5	nt	13.8	nt	nt	nt
CCOC(=O)CSc1nnc(CSc2nc(C)cc(C)n2)n1Cc1ccco1	12.1	-18.6	-8.6	22.9	-6.5	-8.6	nt	nt
COc1ccccc1-c1cc2nc(-c3ccccc3)cc(N3CCN(C(=O)c4ccco4)CC3)n2n1	43.0	33.9	36.5	19.0	93.6*	-6.5	12.6	76.0*
COc1ccc(/C=C/c2nc3ccccc3c(=O)o2)cc1	60.5	60.6	77.1*	50.9	78.9*	-3.2	-24.3	0.7
SMILES	NCOA1 inh	SRC3 inh	NCOA2 inhibitor	NR5A2 inv ag	COUP-TFII inh	GalR3 antag	VP16 Luc counter	NR2F2 inh conf
O=C(Nc1ccc(F)cc1)Nc1c(-c2ccc(F)cc2)nc2ncccn12	nt	nt	-24.9	nt	-8.2	nt	nt	nt
COc1ccc(NC(=O)CCOc2cc(C)ccc2C)cc1S(=O)(=O)N1CCCCC1	7.4	-14.3	15.8	7.4	40.9*	-5.2	-7.3	1.1
COC(=O)c1cc(-c2ccc(C(C)(C)C)cc2)c(=O)n2c1CCC2	nt	nt	12.3	nt	6.7	nt	nt	nt
COc1cc(C=Nc2c(C)cc(C)cc2C)ccc1OC(C)=O	1.9	3.3	-5.8	13.0	49.7*	-6.6	7.4	6.1
CCc1cccc(NC(=O)Cc2ccc(OC)c(OC)c2)c1	-1.2	24.9	8.4	28.4	39.5*	1.3	11.7	32.0
Cc1c(P(=S)(c2ccccc2)c2ccccc2)[n+]2ccccc2n1C/C=C/c1ccccc1	28.7	48.6	-42.6	47.4	38.1*	0.1	4.8	4.1
CNC1=C(N(C(C)=O)c2ccc(Br)cc2)C(=O)c2ccccc2C1=O	80.5*	81.2*	45.9	96.7*	47.8*	-4.8	16.8*	35.8
CC1CCC2(CC1)CCN(CCCOC(=O)NCc1ccc(Cl)cc1)C2=O (stereo not drawn)	nt	nt	21.3	nt	2.1	nt	nt	nt
CN(C(=O)CCn1nnc(-c2cccs2)n1)C1CCCCC1	nt	nt	-30.5	nt	9.8	nt	nt	nt
COc1ccc(Nc2nc(N3CCCC3)c3ccccc3n2)cc1	6.9	8.5	6.1	11.2	22.4	-0.2	nt	nt
C=C1CC2(OC1=O)c1ccccc1CCc1ccccc12	-60.7	19.9	46.3	24.7	39.5*	-8.9	16.9*	28.8
CN1Cc2nnn(Cc3ccccc3)c2-c2cc(N3CCCC3)ccc2S1(=O)=O	nt	nt	21.8	nt	21.2	nt	nt	nt
COc1ccc2c(c1)CCCN2C(=O)C1CCCN(S(=O)(=O)c2ccc(C(C)(C)C)cc2)C1 (stereo not drawn)	nt	nt	36.1	nt	48.3*	nt	5.3	18.8
O=C(CCCC(=O)c1ccc(O)cc1)c1ccc(O)cc1	-106.4	-121.4	-81.4	-150.9	-52.5	6.0	nt	nt
CC(C)/C=C(/C(=O)c1ccc(Cl)cc1Cl)n1cncn1	5.3	21.9	-12.7	9.5	1.0	-10.4	nt	nt
COC(=O)[C@]12C[C@H](CC(=O)NCCc3ccccc3OC)C(=O)N(CCC3=CCCCC3)C1=C[C@H](C(C)C)O[C@@H]2C1CC1	nt	nt	21.2	nt	-0.5	nt	nt	nt
